AID923 – qHTS Assay for Allosteric/Competitive Inhibitors of Caspase-1: Spectroscopic Profiling in AFC Spectral Region; compound fluorescence, AFC spectral region (405/520 nm); Potency, µM (highest dose often 57.5 µM), for the others: top-dose fluorescence increase, hits mostly activators; hit rate 1.1% among 75,000; also: potency is read from the fitted curve at half-maximal effect; 0% is about no effect
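Baseline compound fluorescence (AFC region, 405 nm ex/520 nm em) taken from the intercept of kinetic reads with 50 nM caspase-1 and 5 uM Ac-WEHD-AFC; normalized to an on-plate AFC standard curve; compounds titrated up to 57 uM.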
A350 autofl – compound fluoresces in the Alexa 350 spectral region. Compound autofluorescence, 340/450 nm, Alexa 350 dye-equivalents; hits give high values. max dye-equivalent concentration, M. hit rate 11% among 59,000. AID 590; in the data active = max dye-equivalent concentration above about 10 nM; inconclusive = mostly about 1.1 nM to 9.6 nM
HADH2 inhib – inhibitors of human HADH2 dehydrogenase; recombinant HADH2, NADH fluorescence, beta-hydroxybutyryl-CoA; Potency, µM (titrated, usually from 57.1 µM), for inactives: at the highest dose activity change, negative = inhibition, actives largely listed as inhibitors; hit rate 3.4% among 73,000; AID 886; also: potency is read from the fitted curve at half-maximal effect; % is scaled to controls: 0 for no effect and ±100 for the full control effect; nearly all actives have a fitted effect of over 60% in size
Target sequence (Q99714 whole entry, looked up, one chain of several): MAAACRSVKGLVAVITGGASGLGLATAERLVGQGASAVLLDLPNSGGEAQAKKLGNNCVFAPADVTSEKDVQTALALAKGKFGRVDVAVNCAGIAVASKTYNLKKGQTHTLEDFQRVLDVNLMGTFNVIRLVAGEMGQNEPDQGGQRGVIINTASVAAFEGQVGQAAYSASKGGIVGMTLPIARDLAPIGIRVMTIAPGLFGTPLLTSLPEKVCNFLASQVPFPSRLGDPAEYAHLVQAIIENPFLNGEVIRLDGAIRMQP
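20 nM HADH2 + cpd, 15 min RT; add 1 mM NAD+/90 uM beta-hydroxybutyryl-CoA; kinetic fluorescence 360/450 nm, 4 min. Tris-HCl pH 9.0, 0.01% Tween-20.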
GBA activity – alters purified human glucocerebrosidase activity; purified enzyme, resorufin glucoside fluorescence (screen aimed at inhibitors), 20 min; AID 360; hit rate 1.1% among 48,000; Potency, µM; P04062; in the data active = potency below about 15 µM; inconclusive = mostly about 16 µM to 33 µM;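 also: potency is read from the fitted curve at half-maximal effect; the screen sought inhibitors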
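Normal human glucocerebrosidase (0.2 nM final) was assayed with resorufin β-D-glucopyranoside (30 uM final) in 50mM citric acid/KH2PO4, 10mM sodium taurocholate, 0.01% tween-20, pH 5.9. Compounds were titrated; fluorescence (Ex 548, Em 600) read after 20 min at RT.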
HSD17B inhib – blocks hydroxysteroid 17-beta dehydrogenase activity; AID 893; Potency, µM (titrated, usually from 57.1 µM), without a hit: at the highest dose activity change, negative = inhibition, actives largely listed as inhibitors; hit rate 7.6% among 75,000; recombinant HSD17B10, NADH fluorescence kinetic;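 also: the protocol describes HADH2 (HSD17B10) and not the HSD17B4 of the title; potency is read from the fitted curve at half-maximal effect; % is scaled to controls: 0 for no effect and ±100 for the full control effect; nearly all actives have a fitted effect of over 70% in size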
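His-tagged E. coli-expressed HADH2 at 20 nM in 100 mM Tris-HCl pH 9.0 with 0.01 % Tween-20, preincubated 15 min with compound at room temperature. Reaction with 1 mM NAD+ and 90 uM beta-hydroxybutyryl coenzyme A; NADH fluorescence (360/450 nm) read kinetically over 4 min, last minus first point.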
4MU fluor – compounds fluorescent in 4-MU spectral region | compound autofluorescence, 340/450 nm, 4-MU equivalents; hits give high values | max dye-equivalent concentration, M | hit rate 11% among 59,000; in the data active = max dye-equivalent concentration above about 10 nM; inconclusive = mostly about 1.1 nM to 9.6 nM
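Compounds in 100 mM Tris, pH 8.0, sat 15 min at room temperature before fluorescence was read at 340 nm excitation/450 nm emission; a per-plate six-point 4-MU standard curve converted signals to dye-equivalent concentration at each compound concentration.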
The depositor's hits bear a star; i = inactive; u = inconclusive; x = no result given; ! = a repeat was not active; [ ] = another dose, or the depositor's remark. Only some compounds are listed: those with a hit (about 13% of all), similar ones and a draw of the others. Unless noted, calls follow the shape of the dose curve; as a rule, active = well fitted curve in the direction sought with a large enough effect; inconclusive = small, poorly fitted or top-dose-only effect, or another doubt; inactive = no such curve, though single readings can be large; an effect the other way counts as inactive or inconclusive.

SMILES	AID923	A350 autofl	HADH2 inhib	GBA activity	HSD17B inhib	4MU fluor
CCN(CC)C(=O)NC1CC2CCCC(C1)N2Cc1ccccc1 (configuration not stated)	2%	i	7%	>77	0%	i
COc1nc(-c2ccc(Cl)cc2)ccc1-c1noc(-c2ccncc2)n1	5%	6.9e-08M*	-17%	>77	-22%	5.8e-08M*
CCCCC(=NCCO)C1=C(O)C(C(=O)OC)C(C)(C)CC1=O (configuration not stated)	0%	u	5%	>77	12%	u
Nc1nc(N2CCOCC2)nc2ccccc12	0%	6.9e-07M*	20µM*	x	25µM*	9.6e-07M*
COc1ccccc1CNC(=O)c1ccc(S(=O)(=O)N(C)C)cc1	0%	i	6%	>77	-1%	i
CCOCCOc1nc2c(c(=O)n(C)c(=O)n2C)n1CCc1ccccc1	0%	i	-4%	>77	-7%	i
N[C@@H]1CONC1=O	-1%[25.7 µM]	3.4e-08M*!	u	x	-3%[25.6 µM]	2.9e-08M*!
COc1ccc(NC(=O)Cn2nnc(-c3ccccc3NC(=O)c3ccco3)n2)cc1	-2%	i	7%	7.2*	401%	i
CCN(CC)S(=O)(=O)c1ccc2oc(C(=O)Nc3ccc(OC)cc3OC)c(C)c2c1	0%	7e-08M*	146%	>77	i	4.3e-08M*
c1ccc(CC2CCN(c3nc(N4CCOCC4)nc(N4CCOCC4)n3)CC2)cc1	2%	i	7%	>77	7%	i
Cc1ccc(S(=O)(=O)NCCCOC(=O)Nc2ccncc2)cc1	1%	i	4%	8.9*	14%	i
COc1cccc(-c2noc(-c3cccs3)n2)c1	0%	u	-3%	x	u	u
c1ccc2c(N3CCCCC3)nc(N3CCCCC3)nc2c1	x	5.3e-08M*	x	x	x	5.6e-08M*
Cn1c(C(=O)OC(C(=O)NC2CCCC2)c2cccnc2)cc2sccc21 (configuration not stated)	-1%	i	10%	>77	-4%	i
CCOC(=O)C1CCCN(C(=O)C2CCN(Cc3nc(-c4ccc(Cl)cc4)oc3C)CC2)C1 (configuration not stated)	-1%	i	9%	>77	3%	i
COc1ccccc1S(=O)(=O)Cc1ccc(C(=O)NC2CCCCC2)o1	-1%	u	7%	>77	-7%	1.1e-08M*
CCCC(=O)Nc1nc2ccc3nc(C)sc3c2s1	0%	i	-2%	>77	u	i
O=C(NCc1ccccc1)NC1(C(=O)Nc2ccc3c(c2)OCCO3)CCCCC1	-1%	i	-1%	x	-2%	i
Cc1cccc2cc3c(N)c(C(=O)N4CCOCC4)sc3nc12	3%	u	-20%	>77	-8%	u
Cc1ccc(C(=O)Nc2nc3ccccc3n2CCN2CCCC2)cc1	0%	x	20%	x	-7%	x
C[C@H](CCC(=O)O)[C@H]1CC[C@H]2[C@@H]3[C@H](O)C[C@@H]4C[C@H](O)CC[C@]4(C)[C@H]3C[C@H](O)[C@]12C	-1%	x	-2%	x	8%	x
Cc1c(=O)n(OCc2ccccc2F)c2ccccc2[n+]1[O-]	2%	4.1e-08M*	-11%	>77	-26%	4.5e-08M*
Cc1ccc(-c2[nH]n3c(=O)c4c(nc3c2C)CCCC4)cc1	2%	i	u	8*	10µM*	i
O=c1c2c(nc3nc(Cc4ccccc4)[nH]n13)CCC2	-1%	i	-1%	>77	6%	i
CCOC(=O)c1sc(C(=O)OCC)c(OCCO)c1OCCO	0%	i	3%	x	25µM*	i
CC1=CC(C)(C)Nc2ccc(OC(=O)CN3C(=O)CCC3=O)cc21	2%	x	u	x	u	x
Cc1cc(N2CCN(c3nc(N4CCOCC4)nc4ccccc34)CC2)c2ccccc2n1	0%	4.7e-08M*	4%	>77	13µM*	5.1e-08M*
Cc1cc(=O)oc2cc(OCC(=O)N3c4ccccc4CC3C)ccc12 (configuration not stated)	0%	2.9e-07M*	-21%	>77	25µM*	1.9e-07M*
Cc1ccc(C(=O)CSC2=C(C#N)C(c3ccco3)C3=C(CCCC3=O)N2)cc1 (configuration not stated)	x	i	x	x	x	i

Compound activity from PubChem.
